This note sets out measurements from PubChem BioAssay.

A short description of test [1]: antimalarial activity against Dd2 strain (AID 2302;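 active = growth inhibition above 50% at the single 2 µM test dose, taken to imply half-maximal potency below 2 µM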;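 also: 0% = DMSO untreated growth and 100% = chloroquine plus artemisinin killed control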). The conditions noted are these: P. falciparum Dd2 in RBCs, LDH growth readout, 72 h; at 2 µM; active compounds read high.
Test [2] can be described thus: human hepatoma cell viability loss – ATP luminescence, cytotoxicity control for P. falciparum antimalarial project, primary screen (AID 2303;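 active = inhibition above 50%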;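 also: 0% = DMSO wells and 100% = digitonin-killed cells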). To be noted: HepG2 viability, 24-48 h, at 10 µM, active compounds read high.
Test [3] addresses L-lactate dehydrogenase (Plasmodium falciparum (isolate CDC / Honduras)) (UniProt Q27743). The test is described as follows: PfLDH activity inhibition – cell lysate, 3D7 strain, counter-screen for P. falciparum growth inhibition project (AID 2304).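 Also: 0% = vehicle and 100% = reference inhibitor.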 The conditions noted are these: P. falciparum 3D7 crude extract, LDH APAD/NBT absorbance; at 2 µM; active compounds read high.
Test [4] is described as follows: inhibition of 3D7 malaria parasite growth – strain 3D7 (AID 2306).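 Also: 0% = DMSO wells and 100% = chloroquine plus artemisinin control wells.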 To be noted: P. falciparum 3D7 erythrocytic growth, LDH absorbance, 72 h; at 2 µM; active compounds read high.
Test [5] has as its target Calcium-dependent protein kinase 1 (Plasmodium falciparum (isolate 3D7)) (UniProt P62344). Put plainly: PfCDPK1 kinase inhibitors, biochemical, TCAMS library (AID 1159585; cut-off not given, nearly all actives have IC50 up to about 0.98 µM;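 also: inhibitors leave more ATP so luminescence rises with inhibition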). To be noted: recombinant PfCDPK1, Kinase-Glo ATP depletion luminescence.
Test [6] addresses Plasmodium falciparum protein kinase 6 (PK6, PF3D7_1337100) (UniProt Q8IDW1). The test is described as follows: PfPK6 kinase inhibitors, biochemical, TCAMS library (AID 1159586). The conditions noted are these: recombinant PfPK6, Kinase-Glo ATP depletion luminescence.
Test [7] has as its target Protein kinase 7 (PK7), Plasmodium falciparum 3D7 (PF3D7_0213400) (UniProt Q7YTF7). Put plainly: inhibition of Plasmodium PK7 catalytic activity – biochemical, TCAMS antimalarial set, Kinase-Glo luminescence (AID 1159587). To be noted: recombinant PfPK7, Kinase-Glo ATP depletion luminescence.
In test [8] the target is Calcium-dependent protein kinase 4 (Plasmodium falciparum (isolate 3D7)) (UniProt Q8IBS5). The test is described as follows: PfCDPK4 kinase inhibitors, biochemical, TCAMS library (AID 1159588; cut-off not given, nearly all actives have IC50 up to about 0.91 µM). The conditions noted are these: recombinant PfCDPK4, Kinase-Glo ATP depletion luminescence.
Chain of Calcium-dependent protein kinase 4 (Plasmodium falciparum (isolate 3D7)) (Q8IBS5 whole entry, looked up): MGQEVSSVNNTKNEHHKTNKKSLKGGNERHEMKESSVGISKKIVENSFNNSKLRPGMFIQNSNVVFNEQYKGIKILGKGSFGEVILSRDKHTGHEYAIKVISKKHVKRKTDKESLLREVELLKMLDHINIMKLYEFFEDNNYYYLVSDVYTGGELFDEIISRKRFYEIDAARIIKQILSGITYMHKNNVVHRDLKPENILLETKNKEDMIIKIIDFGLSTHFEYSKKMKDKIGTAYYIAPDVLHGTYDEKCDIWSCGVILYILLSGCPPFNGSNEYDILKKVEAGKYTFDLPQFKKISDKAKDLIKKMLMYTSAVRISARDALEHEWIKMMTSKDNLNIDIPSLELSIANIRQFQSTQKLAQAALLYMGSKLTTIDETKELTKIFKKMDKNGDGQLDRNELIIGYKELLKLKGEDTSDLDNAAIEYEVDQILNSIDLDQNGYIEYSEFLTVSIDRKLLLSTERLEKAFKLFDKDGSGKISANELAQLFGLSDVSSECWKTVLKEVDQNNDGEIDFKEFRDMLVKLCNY

SMILES strings stand for the structures. Unmarked numbers belong to inactive results. For some assays here: Entries with a potency or affinity are not part of this list. Calls of active or inactive are those of the source. Unless noted, no rule for the calls is given here.

Chain of Protein kinase 7 (PK7), Plasmodium falciparum 3D7 (PF3D7_0213400) (Q7YTF7 1-343): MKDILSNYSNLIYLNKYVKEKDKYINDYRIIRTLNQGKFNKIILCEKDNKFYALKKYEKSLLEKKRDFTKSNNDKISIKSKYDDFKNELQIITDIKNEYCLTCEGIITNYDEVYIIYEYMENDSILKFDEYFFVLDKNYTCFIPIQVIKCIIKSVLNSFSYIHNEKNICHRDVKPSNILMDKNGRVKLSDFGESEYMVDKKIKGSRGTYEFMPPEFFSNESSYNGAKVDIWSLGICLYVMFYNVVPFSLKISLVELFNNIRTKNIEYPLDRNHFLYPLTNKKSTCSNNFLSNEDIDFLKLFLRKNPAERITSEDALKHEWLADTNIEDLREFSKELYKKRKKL
Chain of L-lactate dehydrogenase (Plasmodium falciparum (isolate CDC / Honduras)) (Q27743 whole entry, looked up): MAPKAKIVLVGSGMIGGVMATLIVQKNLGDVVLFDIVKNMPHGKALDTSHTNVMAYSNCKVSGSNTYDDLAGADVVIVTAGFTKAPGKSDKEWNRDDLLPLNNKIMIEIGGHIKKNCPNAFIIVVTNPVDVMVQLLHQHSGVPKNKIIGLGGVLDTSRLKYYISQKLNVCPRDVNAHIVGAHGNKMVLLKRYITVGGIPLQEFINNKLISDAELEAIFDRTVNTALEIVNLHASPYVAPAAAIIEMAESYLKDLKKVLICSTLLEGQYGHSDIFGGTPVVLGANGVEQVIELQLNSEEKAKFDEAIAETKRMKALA
Chain of Calcium-dependent protein kinase 1 (Plasmodium falciparum (isolate 3D7)) (P62344 whole entry, looked up): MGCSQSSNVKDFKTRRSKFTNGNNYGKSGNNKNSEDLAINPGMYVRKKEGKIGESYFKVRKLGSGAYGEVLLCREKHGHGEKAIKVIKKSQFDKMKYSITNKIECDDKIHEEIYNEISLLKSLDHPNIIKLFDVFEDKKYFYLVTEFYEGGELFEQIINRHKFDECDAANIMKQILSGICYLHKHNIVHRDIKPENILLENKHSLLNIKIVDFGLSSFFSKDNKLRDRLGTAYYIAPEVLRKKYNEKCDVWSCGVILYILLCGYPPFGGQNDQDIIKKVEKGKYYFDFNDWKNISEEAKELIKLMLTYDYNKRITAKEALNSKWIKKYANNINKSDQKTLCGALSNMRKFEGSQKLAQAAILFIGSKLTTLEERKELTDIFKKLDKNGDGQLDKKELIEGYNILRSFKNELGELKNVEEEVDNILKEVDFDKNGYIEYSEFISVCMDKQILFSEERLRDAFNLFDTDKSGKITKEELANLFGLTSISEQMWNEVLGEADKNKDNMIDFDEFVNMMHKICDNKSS
Chain of Plasmodium falciparum protein kinase 6 (PK6, PF3D7_1337100) (Q8IDW1 1-305): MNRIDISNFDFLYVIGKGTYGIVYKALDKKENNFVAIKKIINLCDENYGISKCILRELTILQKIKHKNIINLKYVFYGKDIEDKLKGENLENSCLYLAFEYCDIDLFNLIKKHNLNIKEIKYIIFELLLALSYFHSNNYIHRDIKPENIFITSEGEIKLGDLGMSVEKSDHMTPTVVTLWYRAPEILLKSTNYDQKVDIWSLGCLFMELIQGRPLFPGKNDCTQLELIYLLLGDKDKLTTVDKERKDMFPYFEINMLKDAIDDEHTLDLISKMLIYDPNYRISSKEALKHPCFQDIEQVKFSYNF

`Cn1cnc(CCNC(=O)c2cccc(-c3ccc(-c4nc5ccc(F)cc5[nH]4)cc3)c2)c1`: the growth inhibition in test [1] is 5%; in test [4], 88% (active). In addition, the values for the inhibition in test [2] and in test [3] were 26% and 4%, respectively. Further, the outcome in test [5], in test [6], in test [7] and in test [8] was inactive.
Consider `Nc1cccc(CNCc2cccc(-c3cccc(-c4nc5ccccc5[nH]4)c3)c2)c1`, for which the growth inhibition in test [1] is 84% (active); in test [4], 101% (active). Further, the values for the inhibition in test [2] and in test [3] were 1% and -7%, respectively. The result in test [5], in test [6], in test [7] and in test [8] was inactive.
With `CCOc1ccc2c(c1)OC(c1ccccc1)(C(F)(F)F)NC2=O` (configuration not stated), the growth inhibition in test [1] was 98% (active); in test [4] it was 100% (active). In addition, the inhibition is -7% in test [2] and -2% in test [3]. Moreover, the outcome in test [5], in test [6], in test [7] and in test [8] was inactive.
With `O=C(NCCCCCN1CCC(c2c[nH]c3ccccc23)CC1)Nc1cccc(C(F)(F)F)c1`, the values for the growth inhibition in test [1] and in test [4] were 11% and 97% (active), respectively. For the same molecule, the inhibition in test [2] is 51% (active); in test [3], -1%. In addition, the result in test [5], in test [6], in test [7] and in test [8] was inactive.
In the case of `CC1(C)N=C(N)N=C(N)N1OCCCOc1ccccc1N`, the growth inhibition in test [1] was 95% (active); in test [4], 93% (active). For the same molecule, the inhibition in test [2] was 70% (active); in test [3], 8%. Besides, the result in test [5], in test [6], in test [7] and in test [8] was inactive.
Regarding `COc1ccc(CCCCN2C(=O)C(c3ccccc3)(c3ccccc3)N=C2N)cc1`, the growth inhibition in test [1] was 95% (active); in test [4] it was 97% (active). For the same molecule, the inhibition was 40% in test [2] and -2% in test [3]. The outcome in test [5], in test [6], in test [7] and in test [8] was inactive.
For `CS(=O)(=O)NCCCNCc1ccc(-c2cccc(-c3nc4ccc(C(F)(F)F)cc4[nH]3)c2)cc1`, the growth inhibition in test [1] was 83% (active); in test [4], 100% (active). The inhibition was 17% in test [2] and 1% in test [3]. Also, the result in test [5], in test [6], in test [7] and in test [8] was inactive.
On to `COc1ccc(-c2cncc(-c3ccc(OC)c(OC)c3)n2)cc1OC`, for which the growth inhibition is 90% (active) in test [1] and 95% (active) in test [4]. In addition, the inhibition in test [2] and in test [3] was 6% throughout. Further, the result in test [5], in test [6], in test [7] and in test [8] was inactive.
Consider `CN(C)CCC=C1c2ccccc2Sc2c(O)cc(Cl)cc21`, for which the growth inhibition in test [1] was 80% (active); in test [4] it was 100% (active). Moreover, the inhibition is 8% in test [2] and -9% in test [3]. For the same molecule, the outcome in test [5], in test [6], in test [7] and in test [8] was inactive.
For the molecule `COc1ccc2nc3cc(Cl)ccc3c(NCCNCC(O)CO)c2n1` (configuration not stated), the growth inhibition in test [1] is 101% (active); in test [4], 100% (active). Moreover, the inhibition in test [2] was 12%; in test [3] it was 2%. Moreover, the outcome in test [5], in test [6], in test [7] and in test [8] was inactive.
On to `COc1cc2nccc(Nc3ccc(OCc4ccc(NC(C)=O)cc4)cc3)c2cc1OC`, for which the growth inhibition in test [1] is 95% (active); in test [4] it was 101% (active). Also, the inhibition was 24% in test [2] and 3% in test [3]. Further, the result in test [5], in test [6], in test [7] and in test [8] was inactive.
With `Cc1cc(C(F)(F)F)cc(-n2ncc(-c3ccc(C(=O)NCCNCc4ccccc4)cc3)c2N)n1`, the figures for the growth inhibition in test [1] and in test [4] were 9% and 91% (active), respectively. Moreover, the inhibition in test [2] was 98% (active); in test [3] it was -1%. Further, the outcome in test [5], in test [6], in test [7] and in test [8] was inactive.
For `Cc1ccc(NC(=O)NC2CCN(c3ccnc4ccccc34)C2)cc1` (configuration not stated), the results for the growth inhibition in test [1] and in test [4] were 48% and 99% (active), respectively. Besides, the figures for the inhibition in test [2] and in test [3] were 7% and 0%, respectively. The result in test [5], in test [6], in test [7] and in test [8] was inactive.
On to `Cc1noc(C)c1-c1ccc2c(Nc3ccccc3C(C)(C)C)c(C(=O)NCc3ccc4c(c3)OCO4)cnc2c1`, for which the results for the growth inhibition in test [1] and in test [4] were 88% (active) and 96% (active), respectively. The inhibition was 37% in test [2] and -3% in test [3]. Besides, the outcome in test [5], in test [6], in test [7] and in test [8] was inactive.
Regarding `O=C(/C=C/c1ccc(Cl)c(Cl)c1)NCCCCCN1CCC(NC(=O)Nc2ccc3c(c2)OCO3)CC1`, the growth inhibition in test [1] was 5%; in test [4], 103% (active). Moreover, the inhibition was 12% in test [2] and 6% in test [3]. Moreover, the outcome in test [5], in test [6], in test [7] and in test [8] was inactive.
With `CC(C)N1CCN(C(CN2CCN(CCCOc3ccc4ccccc4c3)CC2)c2ccc(F)cc2)CC1` (configuration not stated), the growth inhibition was 91% (active) in test [1] and 101% (active) in test [4]. For the same molecule, the inhibition in test [2] is 59% (active); in test [3], 5%. The outcome in test [5], in test [6], in test [7] and in test [8] was inactive.
For the molecule `Cc1c(C(=O)NCc2ccncc2)sc2nc(-c3cccc([N+](=O)[O-])c3)cn12`, the growth inhibition is 29% in test [1] and 97% (active) in test [4]. The inhibition in test [2] is 18%; in test [3], -2%. Moreover, the result in test [5], in test [6], in test [7] and in test [8] was inactive.
Consider `CCCN(CCC)CCCCC(C)Nc1c2ccc(Cl)cc2nc2ccc(OC)cc12` (configuration not stated), for which the figures for the growth inhibition in test [1] and in test [4] were 100% (active) and 102% (active), respectively. Besides, the inhibition in test [2] is 42%; in test [3], -2%. Also, the outcome in test [5], in test [6], in test [7] and in test [8] was inactive.
Turning to `COc1ccc(C(=O)Nc2cc(Br)c3c(c2)CNCC3)cc1C(F)(F)F`, the growth inhibition is 4% in test [1] and 90% (active) in test [4]. The figures for the inhibition in test [2] and in test [3] were 13% and 8%, respectively. For the same molecule, the outcome in test [5], in test [6], in test [7] and in test [8] was inactive.
